Screening data deposited in PubChem BioAssay by National Center for Advancing Translational Sciences (NCATS).
TDP1 cell CPT = qHTS for Inhibitors of human tyrosyl-DNA phosphodiesterase 1 (TDP1): qHTS in cells in presence of CPT. 420,000 tested, 12% active. chicken DT40 Tdp1-/-;hTDP1 cells + 20 nM CPT, ATP luminescence, 48 h. Potency, µM (titrated, usually from 46.2 µM), most hits filed as inhibitors; note: nearly all actives have a fitted effect of over 55% in size
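Cell growth measured by CellTiter-Glo luminescence after a minimum 48 h, 37 C compound exposure with 20 nM CPT in Tdp1-knockout DT40 cells stably expressing hTDP1, seeded 400/well; qHTS titration format.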
IL1B secr inh = qHTS for Inhibitors of Inflammasome Signaling: IL-1-beta AlphaLISA Primary Screen. THP-1 LPS/ATP IL-1B secretion, AlphaLISA, 16 h; active compounds read low. activity change, % at 57.5 µM. 360,000 tested, 4.7% active. AID 743279, 2014; in the data active = activity change below about -50%; inconclusive = mostly about -30% to -49%
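THP-1 cells pretreated 1 hr with compounds (up to 57.5 uM final), then stimulated with LPS (250 ng/mL final) plus ATP (1.25 mM final); secreted IL-1B measured by AlphaLISA after 16 hr, decreased signal indicating inhibition.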
BCR signal inh = qHTS Assay to Find Inhibitors of Chronic Active B-Cell Receptor Signaling | ABC-DLBCL IkBa-CBG/CBR reporter, luminescence ratio, 4 h | AID 493014, 2011 | Potency, µM (highest dose often 46.1 µM), usual class: inhibitors | 340,000 tested, 0.05% active; active = well fitted inhibition curve with a large enough effect in the signal ratio, with a control signal flat, not every such curve was filed as active; inconclusive = small, poorly fitted or top-dose-only effect, or effect the other way, or a change in a side signal; the % refers to the signal ratio
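Cell line TMD8 (human ABC DLBCL), stably expressing tet-inducible CBG68-IkBa fusion and CBR; IMDM/0.5% FBS; cpd up to 46 uM; dox induction, 4 h, 37C/5% CO2; dual luminescence; green/red ratio; MG132 control.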
MCF10A rereplic = A quantitative high throughput screen for small molecules that induce DNA re-replication in MCF 10a normal breast cells. MCF 10A DNA re-replication, Hoechst nuclear intensity, 48 h. 350,000 tested, 2.9% active. Potency, µM (doses to about 46.1 µM), actives largely listed as activators. AID 624296, 2012; note: nearly all actives have a fitted effect of over 50% in size
DT40 TDP1 no CPT = qHTS for Inhibitors of human tyrosyl-DNA phosphodiesterase 1 (TDP1): qHTS in cells in absence of CPT; 420,000 tested, 15% active; DT40 Tdp1-/- hTDP1 cells, no CPT, ATP luminescence, 48 h; AID 686978, 2013; Potency, µM (top dose mostly 46.2 µM), actives largely listed as inhibitors; note: nearly all actives have a fitted effect of over 55% in size
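Stably hTDP1-transfected Tdp1-null chicken DT40 cells were treated with library compounds minus camptothecin and grown for at least 48 hr at 37 °C, after which cellular ATP was quantified by luminescence.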
SW480 rerep = A quantitative high throughput screen for small molecules that induce DNA re-replication in SW480 colon adenocarcinoma cells. 340,000 tested, 1.8% active. Potency, µM (titrated, usually from 46.1 µM), hits mostly activators. SW480 DNA re-replication, Hoechst DNA content imaging, 48 h. AID 624297, 2012; note: nearly all actives have a fitted effect of over 55% in size
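Treated cells incubate 48 hr (37 C, 5% CO2), are stained 40 min with Hoechst, and nuclear fluorescence is enumerated; a rise in nuclei with high DNA signal marks re-replication.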
Hits are given with their value; n = inactive; u = inconclusive; x = no result shown; [ ] = dose if it differs, or a comment. An excerpt weighted towards active compounds, which were near 19% of everything screened. Unless noted, calls come from the whole dose curve; as a rule, active = well fitted curve in the direction sought with a large enough effect; inconclusive = small, poorly fitted or top-dose-only effect, or another doubt; inactive = no such curve, though single readings can be large; an effect the other way counts as inactive or inconclusive.

SMILES	TDP1 cell CPT	IL1B secr inh	BCR signal inh	MCF10A rereplic	DT40 TDP1 no CPT	SW480 rerep
CC(C)CCN(C(=S)NC(=O)C1CCCCC1)c1c(N)n(Cc2ccccc2)c(=O)[nH]c1=O	u	n	n	n	u	n
CC1=NN(C(=O)c2ccccc2)C(O)(c2ccc(Br)cc2)C1 (configuration not stated)	5.8µM	n	u	u	u	n
O=C(COC(=O)c1ccccc1NCCO)Nc1cccc(S(=O)(=O)NC2=NCCCCC2)c1	n	n	n	n	n	u
OC[C@@H]1[C@@H](c2ccc(Cl)cc2)C(c2cccc(Cl)c2)=NN1c1ccccc1	21µM	u	u	u	13µM	2.3µM
C=CC[C@H](CC(=O)N[C@H](CO)Cc1ccccc1)C(=O)N[C@@H](COC(=O)[C@H](CC=C)CC(=O)OC(C)(C)C)Cc1c[nH]c2ccccc12	21µM	n	u	n	23µM	n
CC1c2ccsc2CCN1S(=O)(=O)c1cccs1 (configuration not stated)	n	n	n	n	n	n
O=C(CCS(=O)(=O)c1nc(-c2cccs2)cc(C(F)(F)F)n1)Nc1ccc(OC(F)(F)F)cc1	u	x	x	x	n	x
Cc1cccc(C)c1-n1c(SCC(=O)N2CC(=O)Nc3ccccc32)nc2ccccc2c1=O	u	n	n	n	u	x
CCOc1ccccc1NC(=O)NCCn1c(=O)oc2ccc(C)cc21	n	x	x	x	u	x
O=C(/C=C/C(=O)Oc1ccccc1C(=O)O)Oc1ccccc1C(=O)O	n	x	x	x	n	x
Cc1nnc(NC(=O)c2ccc3c(c2)C(=O)N(CC2CCCO2)C3=O)s1 (configuration not stated)	n	n	n	11.6µM	n	u
COc1ccc(CNC(=O)Cc2nn(C)c(=O)c3ccccc23)cc1	10µM	n	n	n	7.3µM	n
Cc1ccc(C(=O)NCCN2C3=NC[C@H](Cc4ccc(O)cc4)N3C[C@H]2Cc2ccc(O)cc2)cc1Br	u	n	n	n	16µM	n[9.22 µM]
COc1ccc(Cl)cc1NS(=O)(=O)c1c(C)[nH]c(=O)[nH]c1=O	n	n	n	n	u	n
CCNC(=O)c1c(NC(=O)c2nc(SC)ncc2Cl)sc2c1CCCC2	n	x	x	x	u	x
COc1cc(CC(=O)Nc2ccc3c(c2)CCC3)cc(OC)c1OC	9.2µM	n	n	u	12µM	n
C/C=C(\C)C(=O)NCCN1C2=NC[C@H](Cc3ccccc3)N2C[C@@H]1Cc1ccc(OC)cc1	u	u	x	n	u	n
Cc1cccc(N=Nc2cnc(N)s2)c1	u	-64.5	u	n	u	n
CCN(CC(=O)Nc1cc(S(=O)(=O)N2CCCCC2)ccc1Cl)Cc1ccccc1	16µM	n	n	u	18µM	n
CC(C)(O)[C@@H]1CC[C@@](C)(C2CC[C@]3(C)C2[C@H](O)CC2[C@@]4(C)CC[C@H](O)C(C)(C)C4[C@@H](O[C@H]4O[C@@H](CO)[C@H](O)[C@@H](O)[C@@H]4O[C@@H]4O[C@H](CO)[C@@H](O)[C@H](O)[C@H]4O)C[C@]23C)O1 (stereo in doubt)	n	n	n	n	n	n
COc1ccccc1-c1nnc2sc(-c3ccc(N(C)C)cc3)nn12	0.0073µM	n	u	u	0.082µM	u
CCOc1ccccc1NC(=O)NCCCCc1ccccc1	n	n	n	n	n	n
CSc1ccc(/C=C/C(=O)OCC(=O)c2ccc[nH]2)cc1	n	n	n	n	n	n
CCCCCCN1C[C@@H](O)[C@H](n2cc(C3CC3)nn2)C[C@@H]1c1ccc(Cl)cc1	26µM	n	x	x	u	x
CCCCC(=O)NC(c1ccc(OC)c(OC)c1)c1c(O)ccc2ccccc12 (configuration not stated)	n	n	n	n	n	n
SMILES	TDP1 cell CPT	IL1B secr inh	BCR signal inh	MCF10A rereplic	DT40 TDP1 no CPT	SW480 rerep
CC1(C)S[C@H]2[C@@H](NC(=O)C(N)c3ccccc3)C(=O)N2[C@H]1C(=O)O (some centres not stated)	n	x	x	x	n	x
CCOc1ccc(OCCC(=O)OCC(=O)NCc2ccccc2)cc1	n	n	n	n	n	n
C=Cc1ccc(CSc2nc(-c3ccc(OC)cc3)nc3c2Cc2c(CO)cnc(C)c2O3)cc1	5.8µM	x	x	x	5.2µM	x
COc1ccccc1-c1nnc2sc(COc3ccc(F)cc3)nn12	u	-67	u	n	u	n
O=C(c1cc(-c2ccccc2)on1)N1CCOc2ccc(CN3CCOCC3)cc2C1	n[9.04 µM]	x	x	x	u	x
CC(C)(CC(=O)OCC(=O)Nc1ccccc1F)CC1=NS(=O)(=O)c2ccccc2N1	23µM	n	n	n	13µM	n
O=C(Nc1nnc(-c2ccco2)o1)c1cccc(N2C(=O)CCC2=O)c1	n	n	n	n	n	n
O=C(O)/C=C/c1ccc2noc(-c3ccccc3)c2c1	15µM	n	n	n	u	n
CCOC(=O)c1ccc(N2CCN(c3cc(C)ccc3C)CC2)c(N)c1	15µM	n	n	18µM	16µM	u
Cc1cc(C)n2nc(CNC(=O)c3ccccc3Cl)nc2n1	n	x	x	x	n	x
CSCCC(NC(=O)c1ccco1)C(=O)NCCc1ccc(Cl)cc1 (configuration not stated)	n	n	n	n	n	n
CN(CC(=O)Nc1ccc(F)cc1)C(=O)COC(=O)/C=C/c1ccc(OC(F)F)cc1	n	-87	n	n	u	n
CC(=O)OC(C(=O)Nc1nccs1)c1ccccc1 (configuration not stated)	u	n	n	u	n	n
CCc1ccccc1OCC(=O)Nc1cc(S(=O)(=O)N2CCOCC2)ccc1N1CCCCC1	23µM	n	u	n	7.3µM	n
COCCn1c(=N)c(S(=O)(=O)c2ccc(Br)cc2)cc2c(=O)n3ccccc3nc21	u	n	u	n	21µM	n
O=[N+]([O-])/C(C(=C(Cl)Cl)N1CCN(Cc2ccccc2)CC1)=C1\NCCN1Cc1ccc(Cl)nc1	u	u	n	n	15µM	n
CCCN1C(=O)/C(=C/c2ccc(C)s2)NC1=S	26µM	n	n	n	n	n
Cc1ccc2nc(SC(C)C(=O)NC3CCCC3)[nH]c2c1 (configuration not stated)	n	n	n	u	u	n
CCOc1cc(C2C3=C(CC(C)(C)CC3=O)Nc3n[nH]c(C)c32)ccc1O (configuration not stated)	n	n	n	n	n	n
CSc1ncccc1C(=O)Nc1nc2ccc(Oc3ccccc3)cc2s1	20.6µM	n	u	u	u	n
CN(Cc1ccc2nsnc2c1)C(=O)C1CCC(=O)N(CCc2ccccc2)C1 (configuration not stated)	n	n	x	x	n	x
